About 45 (2%) of roughly 2,200 compounds were called active. How the calls were made is not given here. These entries were drawn from the full list. Entries with a potency or affinity are not part of this list.
Target: Runt-related transcription factor 1 (Homo sapiens) + Core-binding factor subunit beta (Homo sapiens) (UniProt Q01196+Q13951)
Experiment: Runt domain/CBFb-SMMHC interaction disruptors – biochemical, TR-FRET (AID 1438)
Conditions: at 20 µM, active compounds read high

Runt-related transcription factor 1 (Homo sapiens) + Core-binding factor subunit beta (Homo sapiens), sequence (Q01196 whole entry, looked up, the tested form may be a part): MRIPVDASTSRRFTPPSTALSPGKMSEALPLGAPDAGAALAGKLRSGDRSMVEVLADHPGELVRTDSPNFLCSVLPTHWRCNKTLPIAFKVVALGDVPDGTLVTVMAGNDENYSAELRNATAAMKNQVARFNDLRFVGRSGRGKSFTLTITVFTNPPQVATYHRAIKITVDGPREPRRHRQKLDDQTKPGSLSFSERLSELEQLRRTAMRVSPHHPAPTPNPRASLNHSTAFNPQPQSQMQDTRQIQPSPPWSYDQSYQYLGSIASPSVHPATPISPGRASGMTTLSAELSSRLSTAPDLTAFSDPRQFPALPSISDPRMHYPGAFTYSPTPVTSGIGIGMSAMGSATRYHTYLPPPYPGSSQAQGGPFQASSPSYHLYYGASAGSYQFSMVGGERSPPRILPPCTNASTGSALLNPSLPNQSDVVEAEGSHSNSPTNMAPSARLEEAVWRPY
Runt-related transcription factor 1 (Homo sapiens) + Core-binding factor subunit beta (Homo sapiens), sequence (Q13951 whole entry, looked up, the tested form may be a part): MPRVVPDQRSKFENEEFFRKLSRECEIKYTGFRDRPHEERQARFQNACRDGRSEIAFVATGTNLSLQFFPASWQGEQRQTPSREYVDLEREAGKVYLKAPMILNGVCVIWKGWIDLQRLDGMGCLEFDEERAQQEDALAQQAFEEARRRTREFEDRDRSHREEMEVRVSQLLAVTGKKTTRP

inhibition, inactive:
COCc1cc(=O)n2c([nH]c3ccccc32)c1C#N 38.4%
Cc1ccccc1Oc1nc2c(C)cccn2c(=O)c1/C=C(\C#N)C(=O)NC1CCS(=O)(=O)C1 (stereo unspecified) -12.5%
CCOc1ccc(-n2c(N)c(C(=O)NCc3ccco3)c3nc4ccccc4nc32)cc1 43.5%
COc1ccc(N2C3=C(C(=O)CC(C)(C)C3)C(c3cnn(C)c3)C3=C2CC(C)(C)CC3=O)cc1 -7.6%
COC(=O)Cc1cc(=O)oc2cc(O)ccc12 32.6%
CC(=O)Nc1nc2n(n1)C(c1ccc(Cl)cc1)C=C(C)N2 (stereo unspecified) 45.7%
N#Cc1c(NCCO)nc(NCc2ccccc2)c2c1CCN(Cc1ccccc1)C2 48.5%
COCCCn1c(=O)/c(=C\c2ccc(OC(F)F)c(OC)c2)s/c1=C(/C#N)C(=O)NCCOC -12.1%
COc1cc2cc(C(=O)N3CCN(Cc4ccc5c(c4)OCO5)CC3)c(=O)oc2cc1OC -6.8%
COc1ccccc1NC(=O)c1cc2ccc(O)cc2o/c1=N\O -13.2%
Cc1ccc(C)c(OCCn2cc(/C=C(\C#N)C(=O)NCc3ccco3)c3ccccc32)c1 17.3%
CC(C)N1CCc2c(sc(NC(=S)NC(=O)c3ccccc3)c2C#N)C1 21.2%
CNC(=O)/C(C#N)=C/c1c(N(Cc2ccccc2)Cc2ccccc2)nc2c(C)cccn2c1=O -14.8%
COc1ccc2nc(Nc3sc4c(c3C(N)=O)CCCC4)sc2c1 45.1%
CC1=CC(c2ccc(Cl)cc2)n2nc(NC(=O)CCC(=O)O)nc2N1 (stereo unspecified) -7.4%
CNC(=O)c1cc2c(ccc3ccccc32)oc1=N 2.9%
CCN1CCc2c(C#N)c(N3CCOCC3)nc(NCc3ccccc3)c2C1 35.4%
Nc1ccc2c(C(F)(F)F)cc(=O)oc2c1 18.1%
O=C(Cn1c2ccccc2c(=O)c2ccccc21)N/N=C/c1ccc(N2CCCC2)c([N+](=O)[O-])c1 10.6%
CSc1nc(NCC(C)C)c2c3c(sc2n1)CN(C)CC3 37.7%
COc1ccc(CCn2c(N)c(C(=O)NCc3ccco3)c3nc4ccccc4nc32)cc1 46.3%
N=c1c(C(=O)NCc2ccc3c(c2)OCO3)cc2c(=O)n3ccccc3nc2n1Cc1cccnc1 48.7%
O=C(Nc1nccs1)c1ccccc1N=Cc1ccccc1 49.3%
CC(=O)N1c2ccccc2C2(O)N=C(C)SC12 (stereo unspecified) 28.9%
Oc1c(C=NCc2ccccc2)sc2ccccc12 -12.8%
COCCCNC(=O)c1cc2c(=O)n3cc(C)ccc3nc2nc1NCC1CCCO1 (stereo unspecified) -2.6%

Source: PubChem BioAssay AID1438 (Sanford-Burnham Center for Chemical Genomics, 2008)
